In PubChem BioAssay AID2732 (Emory University Molecular Libraries Screening Center, 2010) one finds inhibition data, which are given here for 96 compounds.

The structures appear in SMILES notation. The whole screen tested about 220,000 compounds, of which about 8,200 (3.7%) were called active. This is one part of a sample in which actives are shown more often than they occur. Values without a mark were called inactive.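 The calls were made as follows: active = compounds that reduced the stress-induced luciferase reporter signal by more than about 70% of percent inhibition (limit read from the data); inactive = the rest.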

For orientation: inhibition means the relative decrease from the control value, in per cent.

This test is described as follows: inhibitors of CHOP promoter induction, primary screen, cell-based, unfolded protein response, luciferase reporter (AID 2732).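 Also: 0% = tunicamycin plus vehicle and 100% = wells without tunicamycin.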 The conditions noted are these: CHO-K1 CHOP-promoter luciferase, tunicamycin-induced, 15-18 h; at 10 µM; active compounds read high. On the technique in general: In a reporter assay the amount or activity of a reporter protein is the signal.
With `O=C(CSc1nnc(SCc2ccc(F)cc2)s1)Nc1ccc(C(=O)O)cc1`, the inhibition is -8.93%. With `CCOC(=O)c1c(NC(=O)CNC2CCCc3ccccc32)sc(C(N)=O)c1C` (stereo unspecified), the inhibition was 95.9% (active). For `O=C(NC1CC1)c1cccc(Br)c1` the value was 20.9%; for `C=CC1C(OC2OC(CO)C(O)C(O)C2O)OC=C(C(=O)OC)C1CC1CC(=O)CC(CC(=O)CCc2ccc(O)cc2)O1` (stereo unspecified), 7.57%; for `O=C(NNc1ccccc1Cl)C(O)(c1cccc(C(F)(F)F)c1)c1cccc(C(F)(F)F)c1`, 100% (active).

For the compound `CCOc1ccc2sc(NS(=O)(=O)c3ccc(N)cc3)nc2c1`, the inhibition was 5.24%. The value for `O=C(Nc1cc(C(F)(F)F)ccc1Cl)c1cc(C2CC2)on1` was 67%; that for `COc1cc2c(cc1OC)C(/C=C/c1ccco1)=NCC2` was 1.07%.

For `O=C(Nc1ccc(S(=O)(=O)Nc2nccs2)cc1)c1cc(=O)[nH]c2ccccc12`, the inhibition is 19.9%.

With `Clc1ccc(C[n+]2cc(-c3ccccc3)n3c2CCC3)cc1`, the inhibition is 9.23%.

Turning to `CC(N=Cc1nc(-c2ccccc2)oc1O)c1ccccc1` (stereo unspecified), the inhibition is 28.4%. For `COc1ccc(Cn2c(O)c(/C=C3/C=CC=N3)c(=O)[nH]c2=O)cc1` the value was 1.57%; for `CCOC(=O)C1CCCN(C(=O)CN(c2ccc(OC)cc2)S(=O)(=O)c2c(C)noc2C)C1` (stereo unspecified), 10.8%.

Consider `CCc1cc(C(=O)c2ccc(OC)cc2)c(NC(=O)CN2CCN(C)CC2)s1`, for which the inhibition was 9.91%. For `CCCc1ccc(OCc2ccc(C(=O)N/N=C/c3cccc([N+](=O)[O-])c3)o2)c(OC)c1` the value was 85.8% (active); for `CC(CNS(=O)(=O)c1ccc(Br)cc1)CN(C)C` (stereo unspecified), 1.82%. The value for `Cc1cc(=O)oc2cc(OCC(=O)Nc3nnc(C4CC4)s3)ccc12` was 1.52%.

In the case of `CC(C)(CCl)C(=O)Nc1ccc(Sc2ccc(F)cc2)cc1`, the inhibition was 68%. The value for `Cc1ccc(S(=O)(=O)N(C)CC(=O)NC2CCCC2)cc1` was 36.5%; that for `CCn1c(CNC(=O)c2ccco2)nnc1SCC(=O)Nc1cccc(F)c1` was -0.15%; that for `Cc1ccc(C)c(SCc2nc3sc(C(=O)O)c(C)c3c(=O)[nH]2)c1` was 5.2%. The value for `CCOC(=O)c1ccc(N=C2SC(C(=O)NC)CC(=O)N2CCc2ccccc2)cc1` (stereo unspecified) was -10.9%; that for `CCOC(=O)c1cnc(SCc2nc(N)nc(Nc3ccc(OC)cc3)n2)nc1N` was 27.6%; that for `CC(=O)Nc1ccc(CC#N)cc1` was 18.1%. The value for `Oc1c(Cl)cc(Cl)c(Cl)c1Cc1c(O)c(Cl)cc(Cl)c1Cl` was 93.3% (active); that for `COc1ccc(Nc2nc(NCc3ccco3)nc(N/N=C/c3ccccc3Cl)n2)cc1` was -19.9%; that for `COC(=O)c1noc(C)c1-c1ccnn1C(=O)c1ccc(Cl)cc1` was -0.96%. Take `Cn1nnnc1SCc1cc(=O)[nH]c2ccccc12`: the inhibition is 6.42%.

As to `O=C1C=CC(=O)N1c1ccc(N2CCCCC2)cc1`, the inhibition was 94% (active). For `O=C(CSc1ccc(/C=N/NC(=O)c2cccc(F)c2)o1)Nc1ccccc1` the value was -10.9%.

Regarding `NC(=O)c1ccc(-c2csnn2)cc1`, the inhibition was 9.46%.

With `Cn1cccc1/C=C1\SC(=O)N(CC(=O)Nc2ccc(F)cc2)C1=O`, the inhibition is 72% (active). For `O=[N+]([O-])c1cc(Br)c(O)c(/C=N/Nc2nc3ccccc3s2)c1` the value was 17.5%; for `CCN1CCN(c2nc(Nc3cc(OC)ccc3OC)nc(Nc3cc(OC)ccc3OC)n2)CC1`, -5.76%.

Consider `Cc1ccc2nc(Nc3ccccc3O)nc(-c3ccccc3)c2c1`, for which the inhibition is 85.7% (active). For `CS(=O)(=O)c1ccc2nnn(OCC(=O)Nc3cccc(C#N)c3)c2c1` the value was 7.09%; for `CCCN(CCC)S(=O)(=O)c1ccc(C(=O)NNC(=O)c2cc(OC)c(OC)c(OC)c2)cc1`, 2.06%.

Take `Cc1nnsc1C(=O)N/N=C/c1ccccc1Cl`: the inhibition is -17.2%. For `CCOC(=O)c1c(NC(=O)NC(C)(C)C)sc2c1CCN(C)C2` the value was 16.3%.

For `O=C(NCCc1ccccn1)c1cccnc1Oc1ccc(Cl)cc1`, the inhibition is 18.1%.

For `Cc1ccc(C(=O)N2CCCC(c3ccccc3)=N2)cc1`, the inhibition was 78.5% (active).

As to `Cn1nc(C(F)(F)F)c(C(=O)Nc2cccc(C(F)(F)F)c2)c1SCc1ccc(Cl)cc1`, the inhibition was 80.9% (active). For `CCOC(=O)c1sc(NC(=O)COc2ncnc3ccccc23)c(C(=O)OCC)c1C` the value was 43%. The value for `Cn1cc(S(=O)(=O)NC(c2ccccc2)c2ccccc2)c(=O)n(C)c1=O` was 9.19%.

As to `O=[N+]([O-])/C=C1\CCCCCN1`, the inhibition was -14.7%.

`CC1Cc2ccccc2N1S(=O)(=O)c1ccc(Cl)nc1` (stereo unspecified): the inhibition was 9.84%. For `CCOC(=O)NNc1cc(C(F)(F)F)ccn1` the value was -10.6%; for `C=CCn1c(N)c(C(=O)OCC(C)C)c2nc3ccccc3nc21`, 18%; for `COc1ccc(Cl)cc1C(=O)NNC(=O)c1nc2nc(C)cc(C)n2n1`, 11.4%. The value for `CCOC(=O)C1=C(C)Nc2nc3ccccc3n2C1c1cccs1` (stereo unspecified) was 18%. For `Cc1nc(NCc2ccccc2)c(C(N)=O)c2c1COC(C)(C)C2` the value was -8.11%; for `COc1ccc(CCNC(=O)CSc2nc(C)nc3c2oc2ccccc23)cc1OC`, 5.77%; for `O=C1/C(=C/c2coc3ccc(O)cc3c2=O)SC(=S)N1c1ccccc1`, -12.8%. As for `Nc1cccc(S(=O)(=O)Nc2ccc(SC(F)F)cc2)c1`, the inhibition was 6.78%. As for `COc1ccc2c(c1)c1ncn(Cc3ccccn3)c(=O)c1n2C`, the inhibition is 18.8%. In the case of `NC(=O)COc1ccc(C23CC4CC(CC(C4)C2)C3)cc1`, the inhibition was 103% (active). The value for `CC(C)(C)c1ccc(/C=C2\Oc3c(ccc(O)c3CN3CCN(CCO)CC3)C2=O)cc1` was -15.1%; that for `CCC(=O)c1ccc(OCC(O)CN2CC(C)OC(C)C2)cc1` (stereo unspecified) was -8.55%. On to `COc1cccc(-c2nc3cc(C)ccc3o2)c1`, for which the inhibition was 61.7%. As to `CC(C)n1cnc2c(Nc3cccc(Cl)c3)nc(N(CCO)CCCO)nc21`, the inhibition is 61.8%. For `COc1cc(/C=C2/C(=O)ON=C2C)ccc1OCc1cccc(F)c1`, the inhibition was 104% (active).

`COC(C[C@H](O)CC(=O)COCc1ccccc1)OC`: the inhibition is 17.8%. The value for `O=C(c1ccc(F)cc1)n1c(=S)nc2ccccn21` was 20.7%; that for `OCCNc1nc2ccccc2n1-c1ncnc2sc3c(c12)CCC3` was 74.4% (active); that for `CC(=O)NC(Cc1ccccc1)C(=O)NC1CCN(c2ncccc2[N+](=O)[O-])CC1` (stereo unspecified) was 19.6%.

In the case of `O=C(Nc1ccccc1C(=O)N1CCOCC1)c1ccc(CSc2ccccc2)cc1`, the inhibition is -8.2%. On to `O=C(Nc1ccc2c(c1)CCC2)c1cccc(S(=O)(=O)Nc2ccccc2Cl)c1`, for which the inhibition was 33.4%. For `O=c1c2ccccc2c(-c2ccc(F)cc2)nn1-c1ccc(C(F)(F)F)cc1`, the inhibition is 75.1% (active). For `O=C(Nc1ccc(N2CCN(C(=O)c3ccccc3)CC2)c(Cl)c1)c1ncn[nH]1` the value was 37.5%. The value for `O=C(O)CCC(=O)Nc1nc2ccc([N+](=O)[O-])cc2s1` was -7.8%; that for `Cc1cc(C(=O)CSc2nc(N)cc(=O)[nH]2)c(C)n1Cc1ccco1` was 3.96%. The value for `O=C(Nc1ccccc1Cl)/C(Cl)=C(\Cl)S(=O)c1ccccc1` (stereo unspecified) was 108% (active); that for `Cc1nc(Cl)c(C#N)c2c1CCCC2` was 18.3%; that for `c1ccc(-c2noc(-c3cccs3)n2)nc1` was 22.5%. For the compound `COc1ccc(NS(=O)(=O)c2ccc(NC(=O)C(C)(C(F)(F)F)C(F)(F)F)cc2)nn1`, the inhibition is -4.95%. The value for `Cn1c(=O)c2c(nc(NCc3ccccc3)n2CC(N)=O)n(C)c1=O` was 9.77%; that for `O=C(CSc1nc2ccc([N+](=O)[O-])cc2[nH]1)c1ccc(Cl)cc1` was 78.4% (active). The value for `Cc1nc2cc3c(cc2s1)OCO3` was 14%; that for `O=C(NNC(=S)Nc1ccc(F)cc1)[C@H]1C[C@@H]1c1ccccc1` was 5.39%. For `Cc1ccc(-c2noc(CN3CCN(Cc4ccccc4)CC3)n2)cc1` the value was 38.4%; for `COc1ccc(C)cc1NC(=O)C(OC(=O)c1cccc(S(=O)(=O)N(C)c2ccccc2)c1)c1ccccc1` (stereo unspecified), -0.27%; for `COC(=O)c1sc(NC(=S)NC(=O)c2ccc(C)cc2)nc1C`, -2.37%. Consider `COc1cc(/C=N/O)cc(Br)c1OCc1cccc(Cl)c1`, for which the inhibition was 108% (active).

Turning to `CCOc1ccc(-c2nc(N)ncc2-c2ccccc2OC)c(O)c1`, the inhibition is 16.1%. The value for `Cc1cc(NC(=O)Nc2ccc(Cl)cc2)n(-c2ccccc2)n1` was 10.7%. The value for `CCOc1cc(NC(=O)c2ccccn2)c(OCC)cc1NC(=O)c1ccc(OC)cc1` was -5.86%; that for `NC(=O)c1ccc(NC(=O)COC(=O)c2ccc([N+](=O)[O-])cc2)cc1` was 4.31%. As to `O=C(Nc1nnc(-c2ccco2)o1)c1ccc(S(=O)(=O)N2CCOCC2)cc1`, the inhibition is 13.2%.

For `O=c1c(-c2ccccc2)coc2cc(O)ccc12`, the inhibition is 15.5%. For `COC(=O)c1ccccc1N=Nc1c(C)[nH][nH]c1=O` the value was 14.2%; for `FC(F)(F)c1cc(C(F)(F)F)c2ccc(N3CCN(c4ccccc4)CC3)nc2n1`, 96.8% (active); for `CCOC(=O)c1sc(C)c2c1NC(C)(c1cccc3ccccc13)NC2=O` (stereo unspecified), 74.8% (active). `Cc1cc(C)cc(OCc2nnc(SCC(=O)OC3CCCCC3)o2)c1`: the inhibition is 25.7%. The value for `CC(OC(=O)c1ccc(NS(=O)(=O)c2ccc3[nH]c(=O)[nH]c3c2)cc1)C(=O)Nc1cccc(Cl)c1Cl` (stereo unspecified) was -9.73%; that for `Cc1ccc(-c2csc(SCC(=O)Nc3cc(C)on3)n2)cc1` was 32.5%. For `CCCCNC(=O)c1c[nH]c2ccc(S(=O)(=O)Nc3ccc(OCC)cc3)cc2c1=O` the value was 100% (active).
